Compound activity from PubChem.
Sm TGR block – qHTS Assay for the Inhibitors of Schistosoma Mansoni Peroxiredoxins | Schistosoma mansoni thioredoxin glutathione reductase (TGR), Q962Y6 | purified TGR, DTNB reduction, TNB absorbance 405 nm | Potency, µM (highest dose often 114 µM), usual class: inhibitors | 360,000 tested, 3% active; also: nearly all actives have a fitted effect of over 60% in size
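TGR 20 nM + NADPH 100 uM (dispensed conc.), cpd preinc 15 min RT; start with NADPH (500 uM addition) then DTNB (15 mM addition). Kinetic TNB absorbance, 405 nm filter. Four-parameter Hill fit across titration.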
Shiga toxin inh – A qHTS for Small Molecule Inhibitors of Shiga Toxin. inhibition, % at 38.7 µM. 290,000 tested, 9.2% active. Vero cells, Shiga toxin protein synthesis inhibition reporter; in the data active = inhibition mostly above about 28%, no sharp cut-off; inactive = mostly below about 43%
Pf growth 96h – Primary qHTS for delayed death inhibitors of the malarial parasite plastid, 96 hour incubation; P. falciparum luciferase reporter growth, 96 h; Potency, µM (top dose mostly 28.7 µM), actives largely listed as inhibitors; 320,000 tested, 6.9% active; AID 504834, 2011
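Parasite growth measured via integrated firefly luciferase reporter in P. falciparum. Infected erythrocytes at 2% hematocrit, 0.05% parasitemia final were treated 96 hours at 37 C under 5% CO2, and luminescence was read.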
Pf growth 48h – Primary qHTS for delayed death inhibitors of the malarial parasite plastid, 48 hour incubation | 310,000 tested, 5.9% active | Potency, µM (doses to about 28.7 µM), actives largely listed as inhibitors | P. falciparum luciferase growth in erythrocytes, 48 h
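Luciferase-expressing P. falciparum in infected erythrocytes (2% hematocrit, 0.1% parasitemia final) in RPMI 1640/0.5% Albumax were exposed to compound for 48 hours at 37 C, 5% CO2; growth read as luminescence.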
CHX counter – Cycloheximide Counterscreen for Small Molecule Inhibitors of Shiga Toxin; 300,000 tested, 12% active; AID 2314, 2010; max response, %; cell reporter, cycloheximide protein synthesis inhibition counterscreen; in the data active = max response mostly above about 13%, no sharp cut-off; inactive = mostly below about 14%; also: read at 38.3 µM for the half of the compounds with a filed dose
NS1 inh – qHTS Assay for Inhibitors of Influenza NS1 Protein Function; Potency, µM (series often up to 46.1 µM); 270,000 tested, 0.4% active; calls by dose curve; also: actives are rising curves; nearly all actives have a fitted effect of over 50% in size
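A cell-based growth assay was used: compounds that relieve NS1-induced slow growth of budding yeast raise OD600. Assay medium was yeast nitrogen base with ammonium sulphate and -URA supplement, pH 6.0, with 2% galactose.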
Of the large screens only hits and unclear results are named; the others gave an inactive call. In the library only some 21% were active in any assay of this set; here they are far more common. Unless noted, calls follow the shape of the dose curve; as a rule, active = well fitted curve in the direction sought with a large enough effect; inconclusive = small, poorly fitted or top-dose-only effect, or another doubt; inactive = no such curve, though single readings can be large; an effect the other way counts as inactive or inconclusive.

O=C(Nc1nc2ccccc2[nH]1)c1cccc(Br)c1	Shiga toxin inh 82, CHX counter 20
CCOc1ccc(Cn2c(CNS(=O)(=O)c3ccc([N+](=O)[O-])cc3)nc3cccnc32)cc1	none (no result: Shiga toxin inh, Pf growth 96h, Pf growth 48h, CHX counter, NS1 inh)
CCCOc1ccc(CCc2n[nH]c(=S)n2Cc2ccccc2)cc1	Pf growth 48h 5.9µM
COc1ccc(-c2nnc(Nc3nc4c(OC)cccc4s3)o2)c(OC)c1	Shiga toxin inh 43, Pf growth 48h 10µM, CHX counter 18
Cc1ccc(OCC(=O)Nc2ccc3nc(SCC(=O)N4CCCC4)sc3c2)cc1	none (no result: Shiga toxin inh, Pf growth 96h, Pf growth 48h, CHX counter, NS1 inh)
COc1ccc2c(=O)c(-c3ccc4c(c3)OCO4)coc2c1	Shiga toxin inh 76, CHX counter 68
NC(=S)N/N=C/c1ccc2ccccc2c1	Pf growth 96h inconclusive, CHX counter 27
CN1CCN(C(=O)c2ccc3c(c2)N(Cc2cccc(Cl)c2)C(=O)c2ccccc2S3(=O)=O)CC1	Pf growth 96h 12µM, Pf growth 48h inconclusive
COc1cc(/C=C(\C#N)C(N)=O)ccc1OCc1c(C)no[n+]1[O-]	none
CC(NC(=O)/C(C#N)=C/c1ccco1)c1ccccc1 (configuration not stated)	none
O=S(=O)(c1ccccc1Cl)N1CCC(O)(c2cccnc2)CC1	none
C[C@@H]1O[C@@H](O[C@H]2[C@H](O)[C@@H](O)[C@H](Oc3c(-c4ccc(O)c(O)c4)oc4cc(O)cc(O)c4c3=O)O[C@@H]2CO)[C@H](O)[C@H](O)[C@H]1O	Sm TGR block inconclusive (no result: Shiga toxin inh, CHX counter, NS1 inh)
NC(=S)N/N=C/c1ccccc1O	Pf growth 96h 1µM, Pf growth 48h 0.33µM
O=C1CSc2ccccc2N1Cc1ccc(F)cc1	Pf growth 96h inconclusive, CHX counter 31
COc1ccc2c(c1)nc(SCC(=O)c1cccs1)n2C	CHX counter 41
CCCOP(=O)(c1ccc(N(C)C)cc1)C(O)c1c(Cl)cccc1Cl (configuration not stated)	Pf growth 96h 8.3µM, Pf growth 48h inconclusive
CCCCOc1[nH]c2nc(-c3ccco3)n(Cc3ccco3)c(=N)c2c1C#N	Sm TGR block inconclusive, Pf growth 48h 5.9µM, CHX counter 16
Cc1nn(C)c(C)c1CCC(=O)NC1CC(C)(C)Cc2c1cnn2-c1ccccc1 (configuration not stated)	Pf growth 96h inconclusive
O=S(=O)(c1ccccc1F)N1CCN(c2nc(-c3cccnc3)nc3ccccc23)CC1	Pf growth 96h inconclusive, Pf growth 48h 12µM (no result: Shiga toxin inh, CHX counter, NS1 inh)
CC(C)C(NS(=O)(=O)c1ccccc1F)C(=O)OCC(=O)NCc1ccco1 (configuration not stated)	none (no result: Shiga toxin inh, CHX counter, NS1 inh)
Cc1ccccc1NC(=O)OCc1ccccc1	Shiga toxin inh 59, Pf growth 96h inconclusive, CHX counter 28
O=C(CNC(=O)c1cccc(Br)c1)NCCc1nc2ccccc2[nH]1	none (no result: Pf growth 48h)
Cc1cnc(C(=O)OCC(=O)c2ccc(C)s2)cn1	none (no result: Shiga toxin inh, CHX counter, NS1 inh)
CC(=O)C1CCC2C3CCC4=CC(=O)CCC4(C)C3CCC12C (configuration not stated)	none (no result: Sm TGR block, Pf growth 96h, Pf growth 48h, NS1 inh)
O=c1c2c(nc3cc(-c4ccc(Br)cc4)[nH]n13)CCCC2	Pf growth 96h inconclusive
CCOC(=O)N/N=C(/C)c1ccc(N2C(=O)C3CCCCC3C2=O)cc1 (configuration not stated)	Pf growth 96h inconclusive (no result: NS1 inh)
Cc1cc(C(=O)N2CCN(c3ccccc3)CC2)no1	Sm TGR block inconclusive
Oc1cc(NCCc2cccnc2)cc2cccnc12	Pf growth 96h 8.3µM, Pf growth 48h 12µM (no result: Shiga toxin inh, CHX counter, NS1 inh)
CC1(C)CN=C(Nc2nc3ccccc3s2)S1	Shiga toxin inh 77, CHX counter 38
CC(=O)Nc1cc2c(cc1NC(=O)Cn1nc(-c3ccc4c(c3)OCCO4)ccc1=O)OCCO2	Pf growth 96h 9.3µM (no result: Pf growth 48h)
Nn1cnnc1N/N=C/c1ccc(Cl)cc1Cl	CHX counter 12
O=C(O)c1cccc(NS(=O)(=O)c2ccc3c(c2)OCCCO3)c1	none (no result: NS1 inh)
Cc1nc(N2CCN(S(=O)(=O)c3ccccc3)CC2)c2c3c(sc2n1)CC(C)CC3 (configuration not stated)	Pf growth 96h 10.4µM, Pf growth 48h inconclusive
COc1ccc2c(c1)CCC1C2CC[C@@]2(C)C1CC[C@@H]2NCCCCCCN1C(=O)C=CC1=O (some centres not stated)	none (no result: Sm TGR block, Shiga toxin inh, Pf growth 96h, Pf growth 48h, CHX counter)
O=C(Cn1nnc(-c2cccs2)n1)NCc1cccs1	CHX counter 65 (no result: NS1 inh)
N#C/C(=C\c1cccs1)C(=O)Nc1ccccn1	CHX counter 36
O=S(=O)(c1ccc(Cl)cc1)N1CCN(S(=O)(=O)N2CCCCCC2)CC1	Pf growth 96h inconclusive
O=C1OCc2cc(NC(=O)C34CC5CC(CC(C5)C3)C4)ccc21	Pf growth 96h inconclusive
CC(=O)N1CCN(C(c2ccccc2)c2ccccc2)CC1	none (no result: Shiga toxin inh, Pf growth 96h, Pf growth 48h, CHX counter)
OCCN(CCO)c1nc(N2CCCCC2)c2nc(N(CCO)CCO)nc(N3CCCCC3)c2n1	Pf growth 96h 3.3µM, Pf growth 48h 2.1µM
COC(=O)COc1ccc(S(=O)(=O)Nc2ccc3c(c2)OCCO3)cc1C	Shiga toxin inh 68.1, CHX counter 24.8
CCOC(=O)c1cccc(NC(=O)C2=C(C)C(=O)OC23CCCCC3)c1	none (no result: Shiga toxin inh, Pf growth 96h, Pf growth 48h, CHX counter, NS1 inh)
CO/N=C/C(C#N)=C/c1ccc(OC)cc1	Shiga toxin inh 61, CHX counter 43
Cc1nsc2c1ccc1ccccc12	none (no result: Sm TGR block)
COc1cc(OC)c(NC(=O)CCCn2nc(C)c3c(C)n(-c4ccccc4)nc3c2=O)cc1Cl	none (no result: Shiga toxin inh, Pf growth 96h, Pf growth 48h, CHX counter, NS1 inh)
COc1ccc(Cl)cc1NC(=O)Cn1nc(C(F)(F)F)c2c1CCCC2	none (no result: Shiga toxin inh, Pf growth 96h, Pf growth 48h, CHX counter, NS1 inh)
COc1ccc(OC)c(NC(=O)Cn2c(=O)cc(-c3ccccc3)c3c(C)nn(C)c32)c1	none (no result: Shiga toxin inh, Pf growth 96h, Pf growth 48h, CHX counter, NS1 inh)
Cc1cc(Cl)nc(NC(=O)CSc2ccc(Cl)cc2)n1	none (no result: Sm TGR block, Shiga toxin inh, Pf growth 96h, Pf growth 48h, CHX counter)
CC(C)c1nc2ccc(NC(=O)C34CC5CC(CC(C5)C3)C4)cc2[nH]1	Pf growth 96h inconclusive, CHX counter 20 (no result: Pf growth 48h)
COc1cc(OC)cc(-c2nnc(Nc3nc4c(F)cccc4s3)o2)c1	Pf growth 96h 12µM
COC(=O)c1c(-c2ccc(Cl)cc2)noc1N1CCN(c2ccc(F)cc2)CC1	none (no result: Shiga toxin inh, Pf growth 96h, Pf growth 48h, CHX counter, NS1 inh)
O=C(NCC1CCCO1)c1cc(S(=O)(=O)N2CCCCC2)ccc1Cl (configuration not stated)	Sm TGR block 2.8µM (no result: Shiga toxin inh, CHX counter, NS1 inh)
COc1ccc(S(=O)(=O)N2CCN(c3nc(-c4cccnc4)nc4ccccc34)CC2)cc1	Pf growth 96h 2.1µM, Pf growth 48h 2.9µM (no result: Shiga toxin inh, CHX counter, NS1 inh)
COc1ccccc1CCNC(=O)c1cc2c(=O)n3cccc(C)c3nc2n1C	none (no result: Shiga toxin inh, Pf growth 96h, Pf growth 48h, CHX counter, NS1 inh)
CCCOc1ccc(CCc2n[nH]c(=S)n2-c2ccccc2)cc1	none (no result: Sm TGR block)
O=C(Nc1nnc(-c2ccc3c(c2)CCCC3)o1)c1c(F)cccc1F	Shiga toxin inh 76.0 (no result: NS1 inh)
